Not all results are given here.
aSyn UTR act: Activators via SNCA 5'UTR binding, MLPCN. alpha-synuclein 5'UTR reporter, activators screen. activity score, % (tested at 7.5 µM), hits read low. 300,000 compounds, 7.1% hits. AID 1814; in the data active = activity score below about -60%
An asterisk follows results filed as active.

SMILES	aSyn UTR act
CCN(CC)c1ccc(/C=N/NC(=O)c2cnccn2)cc1	-84.7*
CCCN1CCC(=NNc2ccc(S(=O)(=O)N(CC)CC)cc2[N+](=O)[O-])CC1	78.9
CCc1ccc(NC(=O)COc2ccc3c(c2)OCO3)cc1	-73.8*
O=C(NC1CCCCC1)c1cc(-c2ccccc2Cl)on1	-161.9*
CCN(CC)CCNC(=O)c1ccc2c(c1NCCO)C(=O)c1ccccc1C2=O	95.6
CCOC(=O)N/N=C/C(Cl)=C/c1ccccc1	-127.8*
CCOc1ccc(-c2nnc(-c3ccc(OC)cc3)o2)cc1	-76.1*
CNc1nc(-c2ccc3c(c2)CCN3C(=O)c2ccccc2F)cs1	-90.0*
CCN(CC)CCNc1cc(C)nc2c1C(=O)C(=O)C=C2N1CCCCC1	81.4
Cc1nnsc1S(=O)c1ccc(F)cc1 (configuration not stated)	-68.2*
COc1ccc(C(=O)NCCc2ccccc2)cc1OC	-96.5*
CC(=O)Oc1ccc2occ(-c3ccccc3)c2c1	-136.6*
COc1ccc(C2=NN(C(=O)COc3ncnc4ccccc34)C(c3ccco3)C2)cc1 (configuration not stated)	64.0
Cn1cccc1C(=O)C(=O)Nc1ccc(F)c(F)c1	-175.8*
CC(C)NC(=O)CSc1nc(-c2ccccc2)cs1	-159.6*
O=C(/C=C/c1cccc(Cl)c1)Nc1ccncc1	-112.0*
CC(=O)Nc1ccc(-c2nc3ccc(NC(C)=O)cc3o2)cc1	-103.9*
O=C(Nc1nc2cc3c(cc2s1)OCO3)C1CC1	-160.6*
O=C1c2cccc3c(O)ccc(c23)C(=O)N1c1ccc(Cl)cc1	-140.6*
COc1ccc(/C=C/C(=O)c2ccccc2)c(OC)c1	-207.2*
O=C(Nc1cccnc1)c1cc(-c2cc(Cl)ccc2O)n[nH]1	-219.1*
c1ccc(CNc2ncnc3c2ncn3C2CCCCO2)cc1 (configuration not stated)	-104.1*
C/C(=N\NC(=O)c1ccccc1)c1ccc(C)c([N+](=O)[O-])c1	-109.0*
COc1ccc(Nc2ncnc3ccccc23)cc1	-152.0*
Cc1[nH]c2ccccc2c1C(=O)/C=C/c1ccccc1Cl	-452.8*
SMILES	aSyn UTR act
O=C(/C=C/c1ccco1)Nc1ccc(Oc2ccc(Cl)cc2)cc1	-203.2*
Cc1ccc(S(=O)(=O)N2CCCC2CNC(=O)C(=O)Nc2ccc(F)cc2)cc1 (configuration not stated)	-73.7*
COc1ncccc1-c1nnn(-c2ccc(C)cc2)n1	-160.6*
N#Cc1ccc(-c2cccnc2)nc1SCC(=O)c1ccccc1	-115.6*
COc1ccccc1C(=O)COC(=O)/C=C/c1ccccc1	-69.0*
O=C(Nc1cccc(-c2nnc(-c3ccccc3)o2)c1)C1CCCCC1	-105.1*
O=C(Nc1sc2c(c1C(=O)O)CCCCC2)c1ccco1	-95.7*
CC(C)(C)C(=O)Nc1ccc2oc(-c3cc(F)c(F)cc3Cl)nc2c1	-251.9*
O=C(COC(=O)CCc1nc2ccccc2s1)Nc1nc(-c2ccccc2)cs1	-84.2*
c1ccc2oc(NC3=NCN(CC4CCCO4)CN3)nc2c1 (configuration not stated)	-93.7*
O=C(Nc1ccc(NC(=O)C2CC2)cc1)c1ccco1	-92.4*
Cc1ccc(N/N=C(\C#N)C(=N)N2CCCCC2)cc1	-91.2*
CC(=O)Nc1cnc(NC(=O)c2cccc(F)c2)cc1C	-148.4*
O=C(/C(=C/c1ccc(Cl)cc1)c1nc2ccccc2[nH]1)c1ccccc1	-217.2*
COc1cccc2[nH]c(=O)c(-c3ccccc3)cc12	-136.4*
COc1ccc(/C=N/NC(=O)c2cc3c(OC)ccc(OC)c3[nH]2)cc1O	68.3
NS(=O)(=O)c1ccc(C(=O)Nc2ccc(-c3nc4cccnc4s3)cc2)cc1	-120.8*
Nn1c(-c2cccs2)nc2sc3c(c2c1=O)CCCC3	-149.2*
O=C(Nc1ncccc1O)c1ccc2c(c1)OCO2	-207.3*
COc1cc(/C=C2/C(=N)N3OC(C)=CC3=NC2=O)ccc1OCCOc1ccc(C)cc1	-75.3*
Cn1cc(Cl)c(C(=O)Nc2cccc(Cl)c2Cl)n1	-155.5*
CCNc1ccc(Br)cc(C(=O)/C=C/c2c(Cl)cccc2Cl)c1=O	-133.0*
O=C(Nc1cccnc1)c1cn(-c2ccccc2)nc1-c1cccs1	-83.9*
Cc1ccc(-n2c(C)cc(/C=c3/sc4nc5ccccc5n4c3=O)c2C)cc1	66.7
Cc1ccc(NC(=O)CNCc2ccccc2)c(Br)c1	-68.1*
SMILES	aSyn UTR act
C/C(=N\NC(=O)C(C)Oc1ccc([N+](=O)[O-])cc1)c1ccccn1 (configuration not stated)	72.3
COc1ccc(-c2cc3c(=O)n(CC(=O)NCc4ccc(F)cc4)ncn3n2)cc1	-75.4*
COc1ccc(Oc2c(Cl)cnn(-c3ccc(Cl)c(Cl)c3)c2=O)cc1	72.7
C=CCn1c(NCc2ccc(N(C)C)cc2)nc2ccccc21	-63.4*
COc1ccc(/C=C2\CCc3ccccc3C2=O)cc1CN1CCOCC1	62.5
O=C(/C=C/c1ccccc1Cl)c1ccc[nH]1	-342.9*
Cc1c(C(=O)NC2CCOC2)oc2c(F)cccc12 (configuration not stated)	-147.6*
Cc1n[nH]c(=O)n1-c1ccc(OCc2ccccc2)cc1	-90.8*
O=C(Nc1nnc(Cc2ccccc2F)s1)Nc1ccccc1F	-98.6*
Cc1ccc(S(=O)(=O)c2nc(S(=O)(=O)CCO)sc2N2CCOCC2)cc1	-95.9*
CCCOc1ccc(C(=O)NNC(=S)NC(=O)c2ccco2)cc1	51.5
Cc1cc(NC(=O)c2cncc(Br)c2)ccc1NC(=O)c1cc2ccccc2o1	78.0
COc1ccc(-c2c(C)nc3c(-c4ccc(F)cc4)cnn3c2N)cc1	-142.9*
O=C(Nc1nc2ccc(F)cc2s1)c1ccccn1	102.4
CCOC(=O)N1CCN(C(=O)c2nc3ccccc3s2)CC1	-92.7*
Cc1ccc(C(=O)Nc2ncccc2O)o1	-84.2*
COCCNC(=O)c1cc2oc3ccccc3c2n1C	-98.5*
O=c1oc2ccccc2cc1-c1nc(-c2ccccc2)no1	-130.8*
CCN1/C(=C/C=C/c2oc3ccc(-c4ccccc4)cc3[n+]2CC)Oc2ccc(-c3ccccc3)cc21	140.4
Cc1ccc(-c2nc(N=Nc3ccc(O)cc3)n[nH]2)cc1	-182.1*
O=C(CCc1ccccc1)Nc1ccc2c(c1)OCO2	-122.8*
O=C(Nc1nnc(/C=C/c2ccccc2)s1)c1ccco1	-83.2*
CC(C)(C)SCCNC(=O)Nc1ccccc1	-87.0*
Cc1cccc(S(=O)(=O)N/N=c2\sc3ccccc3n2C)c1	-175.3*
O=C(OCC(=O)N1CCOCC1)c1ccccc1Cc1ccccc1	-182.6*
SMILES	aSyn UTR act
Oc1c(CN2CCc3ccccc3C2)cc(Cl)c2cccnc12	90.8
Cc1c(C(C)(C)C)sc(=NC(=O)c2ccccc2O)n1C	-125.5*
Cc1cc(C(=O)OCC(=O)Nc2c(F)cccc2F)c(C)n1-c1ccccc1	-103.1*
Cc1cc(C(=O)CSc2nnnn2-c2ccccc2)c(C)n1-c1ccc2c(c1)OCO2	-90.9*
COc1ccc(-c2csc(NC(=O)CSc3nc(SC)ns3)n2)cc1	-102.1*
Cc1ccc(NC(=O)C2COc3ccccc3O2)cc1 (configuration not stated)	-153.6*
Cc1ccc(/C=N/Nc2nncn2N)cc1	-120.1*
CC(=O)Nc1ccc(-c2csc(NCCc3ccccc3)n2)cc1	-140.9*
CCOc1cc(/C=C2\COc3ccccc3C2=O)cc(Br)c1OCC(=O)N(C)C	-120.5*
CCc1ccc(NC(=O)Nc2ccsc2C(=O)OC)cc1	-65.4*
NC(=O)c1sc2nc(-c3ccccc3)ccc2c1N	-73.1*

Screening results deposited in PubChem by Broad Institute.
